In all, about 310,000 compounds went through this assay and about 14,000 (4.5%) showed an effect of 50% or more. Effects have a minus sign here. Shown is part of a subset that was picked to be rich in strong results.
target: human ether-à-go-go-related gene (hERG) potassium channel (human, UniProt Q12809); experiment: primary screen, population patch clamp on CHO cells stably expressing hERG; higher = less effect of the substance
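Further: peak tail current of the secondary pulse compared with the same well before compound.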

Sequence of human ether-à-go-go-related gene (hERG) potassium channel (Q12809 whole entry, looked up): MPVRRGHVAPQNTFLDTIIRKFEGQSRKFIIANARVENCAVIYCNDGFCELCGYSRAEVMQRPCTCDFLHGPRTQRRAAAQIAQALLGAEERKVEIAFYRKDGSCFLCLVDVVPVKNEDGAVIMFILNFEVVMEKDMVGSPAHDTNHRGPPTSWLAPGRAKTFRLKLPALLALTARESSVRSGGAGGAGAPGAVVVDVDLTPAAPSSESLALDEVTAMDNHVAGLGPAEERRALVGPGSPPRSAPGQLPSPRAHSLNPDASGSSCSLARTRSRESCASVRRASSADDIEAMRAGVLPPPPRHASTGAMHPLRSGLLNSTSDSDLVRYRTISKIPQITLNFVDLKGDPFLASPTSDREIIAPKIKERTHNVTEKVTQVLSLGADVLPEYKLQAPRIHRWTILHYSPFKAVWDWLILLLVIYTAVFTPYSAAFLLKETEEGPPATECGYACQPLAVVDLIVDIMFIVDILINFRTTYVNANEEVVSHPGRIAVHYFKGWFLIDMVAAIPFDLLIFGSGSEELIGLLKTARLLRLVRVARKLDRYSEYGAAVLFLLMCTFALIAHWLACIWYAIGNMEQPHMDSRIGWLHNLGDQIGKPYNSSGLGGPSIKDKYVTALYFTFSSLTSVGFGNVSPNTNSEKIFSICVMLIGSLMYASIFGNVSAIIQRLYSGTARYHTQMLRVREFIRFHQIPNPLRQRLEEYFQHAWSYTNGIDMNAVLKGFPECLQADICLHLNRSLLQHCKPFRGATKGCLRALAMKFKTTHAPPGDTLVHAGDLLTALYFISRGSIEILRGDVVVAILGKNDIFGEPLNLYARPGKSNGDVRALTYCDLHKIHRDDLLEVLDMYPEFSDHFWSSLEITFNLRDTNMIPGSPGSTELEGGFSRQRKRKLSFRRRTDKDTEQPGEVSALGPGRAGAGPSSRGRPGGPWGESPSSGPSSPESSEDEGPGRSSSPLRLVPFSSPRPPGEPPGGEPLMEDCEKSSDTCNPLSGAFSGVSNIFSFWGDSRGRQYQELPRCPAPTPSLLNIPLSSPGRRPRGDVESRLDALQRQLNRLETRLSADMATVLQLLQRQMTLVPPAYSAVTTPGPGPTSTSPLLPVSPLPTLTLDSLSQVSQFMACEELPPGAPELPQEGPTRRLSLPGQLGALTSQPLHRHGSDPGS

In order of rising “hERG current change (%, negative = inhibition) at 10uM” value:
1. CCN1CCCC1CNC(=O)c1cc2cc(F)ccc2[nH]1 (stereo not shown)  -73.3%
2. O=c1[nH]c(N/N=C\c2ccc3c(c2)OCO3)nc2ccccc12  -70.7%
3. COc1ccc(-c2csc(N(CCCN(C)C)C(=O)c3ccc(C)cc3)n2)cc1.Cl  -68.2%
4. O=c1[nH]c(CN2CCN(C/C=C/c3ccccc3)CC2)nc2ccccc12  -65.2%
5. O=C(/C=C/c1ccccc1)N1CCN(Cc2nc3ccccc3c(=O)[nH]2)CC1  -64.7%
6. CCCCN1CCCC1CNC(=O)c1cc(C#N)c2ccccc2c1OC (stereo not shown)  -64.3%
7. CCc1cc(Cl)c(OC)c(C(=O)NC[C@@H]2CCCN2CC)c1O.Cl  -59.2%
8. O=c1[nH]c(CN2CCN(Cc3ccc4c(c3)OCO4)CC2)nc2ccccc12  -58.9%
9. COc1ccc(-c2csc(N(CCCN(C)C)C(=O)c3ccc(F)cc3)n2)cc1.Cl  -58.1%
10. CCN1CCCC1CNC(=O)c1[nH]c2ccc(OC)cc2c1C (stereo not shown)  -51.2%
11. O=C(CCc1nc2ccccc2c(=O)[nH]1)N1CCN(C/C=C/c2ccccc2)CC1  -42.4%
12. CCCCC1=CC2=CC(=O)C(C)(OC(=O)CC)C(=O)C2=CN1C1CCCCC1 (stereo not shown)  -38%
13. CC(C)(C)N1C(=O)Cc2c1nc(N)c1c(N)nc(N3CCCCC3CO)c(C#N)c21 (stereo not shown)  -24.3%
14. COc1cccc(N2CCN(C3CCCC(C)C3)CC2)c1 (stereo not shown)  -23.8%
15. O=c1[nH]c(CN2CCNCC2)nc2ccccc12  -23.4%
16. COC(=O)C[C@H]1c2cc(C(F)(F)F)ccc2S(=O)(=O)N1c1ccc(N(C)C)cc1  -20.9%
17. CCN1CCCC1CNC(=O)c1cc2c(OC)cccc2[nH]1 (stereo not shown)  -20.8%
18. O=C(c1ccccc1)N(Cc1ccc2c(c1)OCO2)Cc1nc2ccccc2c(=O)[nH]1  -15.4%
19. O=c1[nH]c(N/N=C/c2ccccc2)nc2ccccc12  -14.9%
20. CCN1CCC[C@H]1CNC(=O)c1c(O)c(Cl)cc(Cl)c1OC.O=C(O)C(O)C(O)C(=O)O  -13.8%
21. Cc1cccn2c(=O)c(/C=C(\C#N)C(N)=O)c(N3CCCCCC3)nc12  -13.2%
22. CCN1CCCC1CNC(=O)c1cc2ccc(OC)cc2[nH]1 (stereo not shown)  -12.4%
23. CCC(CC)C(=O)N1CCN(Cc2nc3ccccc3c(=O)[nH]2)CC1  -11.3%
24. CCN1CCC[C@H]1CNC(=O)c1c(O)c(Cl)cc(Cl)c1OC  -10.4%
25. COc1ccc(Nc2nc(-c3cccc([N+](=O)[O-])c3)nc3ccccc23)cc1  -5.91%
26. CCCc1nc(N)nc2c1C(=O)CC(C)(C)C2  -4.47%
27. CNC(=O)c1c(NC(=O)c2ccc(S(=O)(=O)N3CCCCC3C)cc2)sc2c1CCN(C)C2 (stereo not shown)  -3.92%
28. O=C1C=C(c2ccccc2)CC(/C=C/c2ccccc2)C1 (stereo not shown)  -2.91%
29. Cc1cccc(CN2C(=O)[C@@H]3Cc4c([nH]c5ccccc45)C(C)(C)N3C2=O)c1  -0.614%
30. COc1ccc(NS(=O)(=O)c2cccc(C(=O)NNC(=O)c3ccc(O)c(Cl)c3)c2)cc1  -0.207%
31. O=c1[nH]c(N/N=C/c2cc3c(cc2[N+](=O)[O-])OCO3)nc2ccccc12  -0.00362%
32. O=c1[nH]c(CN2CCOCC2)nc2ccccc12  0.449%
33. Cn1ccnc1SCC(=O)N(C1CCCCC1)C1CCCCC1  3.29%
34. O=C(NCc1ccccn1)c1cc(S(=O)(=O)N2CCCCC2)ccc1Cl  3.78%
35. CN1CCN(Cc2nc3ccccc3c(=O)[nH]2)CC1  6.57%
36. O=C(NCC1CCCO1)c1cc2cc(F)ccc2[nH]1 (stereo not shown)  9.11%
37. COC(=O)c1c(NC(=O)C2(C)Cc3ccccc3C(=O)O2)sc2c1CCCC2 (stereo not shown)  12.7%
38. CCN1CCCC1CNC(=O)c1cc(OC)c(OC)c(OC)c1 (stereo not shown)  12.8%
39. C/C(=N\NC(=O)c1cc(O)cc(O)c1)c1ccc(NC(=O)Cc2ccccc2)cc1  14.2%
40. CSc1ccc(CN(C)C(C)C(=O)Nc2ccc(F)c(F)c2F)cc1 (stereo not shown)  15.3%
41. CCN1CCCC1CNC(=O)c1cc2cc(OC)c(OC)cc2[nH]1 (stereo not shown)  16.6%
42. COc1ccc(-c2csc(N(CCCN(C)C)C(=O)c3ccc(C(C)(C)C)cc3)n2)cc1.Cl  18%
43. CCN1CCCC1CNC(=O)c1cc2c(OC)c(OC)c(OC)cc2[nH]1 (stereo not shown)  23.2%
